# Compounds without any hit were thinned out: in the full panel of roughly 83,000, 20% have a hit.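 Percent growth is the endpoint: 0 to 100 indicates growth inhibition (40 means 60% inhibition), 0 means no net growth, and negative values indicate cell death.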 Values without a mark were called inactive. Active and inactive are the calls of the source. The calls were made as follows: active = growth percent below 10; inactive = the rest.
# Experiments:
# Assay in all cases: NCI-60 one-dose screen, 48 h (100 = growth as untreated, 0 = no growth, -100 = all killed)
# Settings in all cases: 10 µM unless noted
# DU-145 prostate = tested on: DU-145 prostate
# K-562 leukemia = tested on: K-562 leukemia
# MALME-3M melanoma = tested on: MALME-3M melanoma
# MDA-MB-231 breast = tested on: MDA-MB-231 breast
# RXF 393 renal = tested on: RXF 393 renal
# SF-268 CNS = tested on: SF-268 CNS
# SF-295 CNS = tested on: SF-295 CNS
# SF-539 CNS = tested on: SF-539 CNS
# UACC-257 melanoma = tested on: UACC-257 melanoma
# M14 melanoma = tested on: M14 melanoma
# HCT-15 colon = tested on: HCT-15 colon
# HT29 colon = tested on: HT29 colon
# SNB-75 CNS = tested on: SNB-75 CNS
# SNB-19 CNS = tested on: SNB-19 CNS
# U251 CNS = tested on: U251 CNS
# PC-3 prostate = tested on: PC-3 prostate
# SK-MEL-5 melanoma = tested on: SK-MEL-5 melanoma
# UACC-62 melanoma = tested on: UACC-62 melanoma
# LOX IMVI melanoma = tested on: LOX IMVI melanoma
# SK-MEL-28 melanoma = tested on: SK-MEL-28 melanoma
SMILES,growth (DU-145 prostate),growth (K-562 leukemia),growth (MALME-3M melanoma),growth (MDA-MB-231 breast),growth (RXF 393 renal),growth (SF-268 CNS),growth (SF-295 CNS),growth (SF-539 CNS),growth (UACC-257 melanoma),growth (M14 melanoma),growth (HCT-15 colon),growth (HT29 colon),growth (SNB-75 CNS),growth (SNB-19 CNS),growth (U251 CNS),growth (PC-3 prostate),growth (SK-MEL-5 melanoma),growth (UACC-62 melanoma),growth (LOX IMVI melanoma),growth (SK-MEL-28 melanoma)
C=C1C(=O)O[C@H]2[C@H]1CC/C(COC(=O)NCc1ccc(Cn3c(=O)sn(-c4ccc(OC)cc4)c3=O)cc1)=C\CC[C@@]1(C)O[C@@H]21,27%,-3.73% (active),-3.77% (active),47.7%,42.3%,86.5%,97.7%,82.1%,65.3%,25.7%,4.27% (active),-15.5% (active),96%,94.8%,77.7%,70.3%,97.9%,60.7%,25%,71%
CCCCNC1=C(OCC)C(=O)c2ccccc2C1=O,104%,126%,121%,98.9%,92.8%,97.3%,103%,112%,95.7%,95.5%,94.3%,123%,96.1%,100%,99.7%,94.4%,91.9%,97.5%,68.8%,114%
CN1CCN(CCOc2ccc(-c3cnc4c(-c5ccc(C(F)(F)F)cc5)cnn4c3)cc2)CC1,40.7%,-36% (active),50.4%,31.6%,32.4%,48.7%,64.4%,67.6%,8.47% (active),-64.2% (active),-33.6% (active),-15.5% (active),96.1%,61.4%,1.48% (active),28.3%,64.4%,72.4%,-89.9% (active),85.1%
COc1cc(C2Cc3ncccc3-c3[nH]c(=O)c4cccnc4c32)cc(OC)c1OC (stereo not given),23%,16.3%,77.6%,31%,8.5% (active),44.1%,1.73% (active),-18.8% (active),56.9%,10.3%,16.9%,0.572% (active),41.1%,29.2%,15.8%,21.8%,18.6%,28.2%,29.2%,66.4%
C#Cc1cccc(Oc2ccc(NC(=O)CCl)cc2)c1,72% [8.25 µM],7.79% [8.25 µM] (active),21.3% [8.25 µM],41.1% [8.25 µM],62.6% [8.25 µM],49.5% [8.25 µM],85.5% [8.25 µM],47% [8.25 µM],75.8% [8.25 µM],24.6% [8.25 µM],-29.8% [8.25 µM] (active),34.5% [8.25 µM],58.2% [8.25 µM],54.2% [8.25 µM],32.9% [8.25 µM],61.7% [8.25 µM],6.75% [8.25 µM] (active),26% [8.25 µM],-27.1% [8.25 µM] (active),91.8% [8.25 µM]
C=CC(=O)N1CCN(c2ccc3cccc(NC(=O)c4cnc(C)cn4)c3n2)CC1,29.1%,36.5%,30.5%,36.7%,11.4%,37.6%,61.5%,35.1%,37.2%,41.2%,21.3%,51.3%,15.4%,62.4%,32.1%,43.5%,61.4%,26.9%,33.4%,68%
Cc1ccc(-c2cc(C(=O)N3N=C(c4ccc(N)cc4)CC3c3ccc(Cl)cc3)c3ccccc3n2)cc1 (stereo not given),18.6%,7.72% (active),67%,44.5%,-0.262% (active),38.9%,21.4%,-2.29% (active),43.7%,-24% (active),30.2%,-1.84% (active),-4.36% (active),42.1%,22.5%,15.4%,12.4%,39.2%,37.2%,72.6%
CN(Cc1cnc2nc(N)nc(N)c2n1)c1c(Cl)cc(C(=O)NC(CCC(=O)O)C(=O)O)cc1Cl (stereo not given),23.8%,21.6%,68.5%,68%,30.9%,28.4%,2.98% (active),21.4%,33.8%,21.3%,28%,30.4%,63.9%,31.7%,33.4%,22.5%,21.3%,16.4%,13.8%,63.3%
Cc1cccc(N2CCN(C(=S)c3ccc4c(c3)OCO4)CC2)c1,11%,14%,21.8%,45.3%,-15.1% (active),47.2%,2.38% (active),-26.9% (active),32.5%,-4.87% (active),12.5%,6.38% (active),-21.4% (active),47.1%,20.7%,19.5%,6.14% (active),29.1%,32.8%,54%
O=C1c2cc3c(cc2-c2c1c1ccc(Cl)cc1c(=O)n2C[C@H](O)CO)OCO3,3.78% (active),10.4%,-26.7% (active),19.5%,-66.6% (active),4.7% (active),-14.8% (active),-33.1% (active),-36% (active),-14.2% (active),4.59% (active),0.971% (active),-9.59% (active),14.1%,0.379% (active),6.95% (active),-96.6% (active),-62% (active),-31.9% (active),-6.11% (active)
CS(=O)(=O)Nc1cc(-c2ccc3ncnc(Nc4ccc5c(cnn5Cc5cccnc5)c4)c3c2)cnc1Cl,63.4%,57.7%,5.01% (active),47.6%,44.4%,27.9%,81.8%,41.4%,64.5%,41%,84.7%,65.2%,-12.1% (active),60.1%,55.4%,52.2%,50.9%,25.9%,39.2%,29.4%
CC1(C)CC[C@]2(C(=O)N3CCOCC3)CC[C@]3(C)C(=CC[C@@H]4[C@@]5(C)C/C(=C/c6ccncc6)C(=O)C(C)(C)[C@@H]5CC[C@]43C)[C@@H]2C1,21.7%,6.99% (active),-19.7% (active),33.9%,-36.8% (active),48.6%,25.4%,-7.46% (active),14.8%,-8.66% (active),7.19% (active),5.31% (active),43%,47.5%,18.4%,10.9%,-63.5% (active),2.88% (active),-84% (active),-14.4% (active)
CC(=O)N(Cc1ccccc1)c1nc2ccc(O)c(CN(C)C)c2s1,108%,92.5%,98.1%,96%,98.2%,94.6%,92.6%,97.2%,102%,104%,97.8%,109%,79.2%,100%,96.2%,90.2%,99%,93.7%,94.1%,107%
O=C(Nc1cccc(NC(=O)C2CCCCC2)c1)c1ccccn1,103%,85.2%,91%,104%,125%,95.7%,97.9%,98.1%,108%,91.7%,100%,90.4%,87%,111%,109%,104%,99.7%,96.8%,90.6%,103%
O=C(Nc1cccnc1Nc1ccc(Cl)cc1)c1cn(Cc2ccc(F)cc2)nn1,106%,108%,117%,83.9%,98.7%,103%,96.6%,94.5%,105%,101%,95.4%,113%,94.6%,95.9%,99%,94.5%,100%,100%,104%,115%

# Source: PubChem BioAssay (NCI)
